PubChem BioAssay
Unmarked numbers belong to inactive results. A call without a number means that no potency is given here. For part of these data: Potency and affinity values are given separately. Calls of active or inactive are those of the source. Unless noted, no rule for the calls is given here.

How the values were obtained:
[1] = antimalarial activity against Dd2 strain (AID 2302;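 active = growth inhibition above 50% at the single 2 µM test dose, taken to imply half-maximal potency below 2 µM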); conditions: P. falciparum Dd2 in RBCs, LDH growth readout, 72 h; at 2 µM; hits give high values
[2] = HepG2 cytotoxicity, primary screen, cytotoxicity control for P. falciparum antimalarial project, cell-based, ATP luminescence (AID 2303;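 active = inhibition above 50%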); conditions: HepG2 viability, 24-48 h, at 10 µM, hits give high values
[3] = target: L-lactate dehydrogenase (Plasmodium falciparum (isolate CDC / Honduras)) (UniProt Q27743); assay: PfLDH activity inhibition – cell lysate, 3D7 strain, counter-screen for P. falciparum growth inhibition project (AID 2304); conditions: P. falciparum 3D7 crude extract, LDH APAD/NBT absorbance; at 2 µM; hits give high values
Chain of L-lactate dehydrogenase (Plasmodium falciparum (isolate CDC / Honduras)) (Q27743 whole entry, looked up): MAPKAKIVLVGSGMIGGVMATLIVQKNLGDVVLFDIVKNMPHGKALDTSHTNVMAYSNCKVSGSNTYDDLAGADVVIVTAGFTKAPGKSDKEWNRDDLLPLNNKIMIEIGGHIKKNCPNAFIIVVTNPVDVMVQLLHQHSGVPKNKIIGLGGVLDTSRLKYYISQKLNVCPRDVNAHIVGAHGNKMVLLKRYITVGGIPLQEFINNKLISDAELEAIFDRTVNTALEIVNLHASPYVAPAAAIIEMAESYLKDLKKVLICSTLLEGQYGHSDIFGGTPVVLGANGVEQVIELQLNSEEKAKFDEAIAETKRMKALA

[4] = inhibition of 3D7 malaria parasite growth – strain 3D7 (AID 2306); conditions: P. falciparum 3D7 erythrocytic growth, LDH absorbance, 72 h; at 2 µM; hits give high values
[5] = target: Calcium-dependent protein kinase 1 (Plasmodium falciparum (isolate 3D7)) (UniProt P62344); assay: PfCDPK1 kinase inhibitors, biochemical, TCAMS library (AID 1159585; cut-off not given, nearly all actives have IC50 up to about 0.98 µM;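 also: inhibitors leave more ATP so luminescence rises with inhibition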); conditions: recombinant PfCDPK1, Kinase-Glo ATP depletion luminescence
Chain of Calcium-dependent protein kinase 1 (Plasmodium falciparum (isolate 3D7)) (P62344 whole entry, looked up): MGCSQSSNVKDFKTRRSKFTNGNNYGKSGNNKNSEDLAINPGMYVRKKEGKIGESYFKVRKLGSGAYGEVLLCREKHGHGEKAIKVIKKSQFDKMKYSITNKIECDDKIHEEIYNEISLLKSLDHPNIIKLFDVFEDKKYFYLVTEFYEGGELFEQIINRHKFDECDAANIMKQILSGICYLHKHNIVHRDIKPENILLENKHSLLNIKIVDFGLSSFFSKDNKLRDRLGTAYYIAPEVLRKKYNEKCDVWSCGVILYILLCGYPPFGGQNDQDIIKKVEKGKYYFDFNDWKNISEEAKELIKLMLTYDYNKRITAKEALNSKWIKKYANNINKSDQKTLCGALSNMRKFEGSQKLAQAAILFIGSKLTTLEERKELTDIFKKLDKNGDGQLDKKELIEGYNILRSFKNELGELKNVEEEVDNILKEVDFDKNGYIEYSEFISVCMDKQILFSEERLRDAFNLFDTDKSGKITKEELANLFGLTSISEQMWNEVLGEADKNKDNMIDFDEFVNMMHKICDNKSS

[6] = target: Plasmodium falciparum protein kinase 6 (PK6, PF3D7_1337100) (UniProt Q8IDW1); assay: PfPK6 kinase inhibitors, biochemical, TCAMS library (AID 1159586); conditions: recombinant PfPK6, Kinase-Glo ATP depletion luminescence
Chain of Plasmodium falciparum protein kinase 6 (PK6, PF3D7_1337100) (Q8IDW1 1-305): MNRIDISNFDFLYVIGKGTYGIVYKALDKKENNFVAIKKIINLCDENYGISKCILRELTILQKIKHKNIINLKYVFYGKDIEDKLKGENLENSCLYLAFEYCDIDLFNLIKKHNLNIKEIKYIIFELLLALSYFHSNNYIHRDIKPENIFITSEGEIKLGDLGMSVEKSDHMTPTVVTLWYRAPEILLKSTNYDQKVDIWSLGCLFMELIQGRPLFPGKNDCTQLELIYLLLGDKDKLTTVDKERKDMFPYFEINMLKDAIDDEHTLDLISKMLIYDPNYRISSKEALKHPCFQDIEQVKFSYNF

[7] = target: Protein kinase 7 (PK7), Plasmodium falciparum 3D7 (PF3D7_0213400) (UniProt Q7YTF7); assay: inhibition of Plasmodium PK7 catalytic activity – biochemical, TCAMS antimalarial set, Kinase-Glo luminescence (AID 1159587); conditions: recombinant PfPK7, Kinase-Glo ATP depletion luminescence
Chain of Protein kinase 7 (PK7), Plasmodium falciparum 3D7 (PF3D7_0213400) (Q7YTF7 1-343): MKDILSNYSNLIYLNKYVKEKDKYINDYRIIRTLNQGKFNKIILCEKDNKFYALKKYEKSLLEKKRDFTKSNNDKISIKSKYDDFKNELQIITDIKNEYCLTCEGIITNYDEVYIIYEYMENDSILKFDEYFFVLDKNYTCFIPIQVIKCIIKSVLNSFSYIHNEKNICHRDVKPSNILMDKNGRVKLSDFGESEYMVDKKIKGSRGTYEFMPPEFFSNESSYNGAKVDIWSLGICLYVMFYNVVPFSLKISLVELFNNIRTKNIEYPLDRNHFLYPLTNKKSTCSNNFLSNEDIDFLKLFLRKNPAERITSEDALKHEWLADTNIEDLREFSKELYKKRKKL

[8] = target: Calcium-dependent protein kinase 4 (Plasmodium falciparum (isolate 3D7)) (UniProt Q8IBS5); assay: PfCDPK4 kinase inhibitors, biochemical, TCAMS library (AID 1159588; cut-off not given, nearly all actives have IC50 up to about 0.91 µM); conditions: recombinant PfCDPK4, Kinase-Glo ATP depletion luminescence
Chain of Calcium-dependent protein kinase 4 (Plasmodium falciparum (isolate 3D7)) (Q8IBS5 whole entry, looked up): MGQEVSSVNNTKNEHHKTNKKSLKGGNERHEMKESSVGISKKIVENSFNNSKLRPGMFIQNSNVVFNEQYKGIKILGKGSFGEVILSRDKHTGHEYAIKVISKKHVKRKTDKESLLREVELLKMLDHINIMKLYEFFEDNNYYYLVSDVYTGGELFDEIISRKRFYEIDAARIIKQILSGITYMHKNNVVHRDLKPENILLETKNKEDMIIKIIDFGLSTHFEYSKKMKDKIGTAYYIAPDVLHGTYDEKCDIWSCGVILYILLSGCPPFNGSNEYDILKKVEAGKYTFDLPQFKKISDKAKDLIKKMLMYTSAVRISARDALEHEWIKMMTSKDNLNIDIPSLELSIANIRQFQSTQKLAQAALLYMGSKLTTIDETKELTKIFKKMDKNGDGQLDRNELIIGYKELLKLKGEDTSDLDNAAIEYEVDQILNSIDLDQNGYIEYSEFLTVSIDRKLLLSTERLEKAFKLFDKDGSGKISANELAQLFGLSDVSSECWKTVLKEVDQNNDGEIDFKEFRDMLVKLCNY

| Compound | growth inhibition [1] | inhibition [2] | inhibition [3] | growth inhibition [4] | outcome [5] | outcome [6] | outcome [7] | outcome [8] |
| --- | --- | --- | --- | --- | --- | --- | --- | --- |
| COCCN(C)CCCOc1cc2c(cc1OC)ncn2-c1cc(OCc2ccccc2C(F)(F)F)c(C(N)=O)s1 | 49% | 24% | 2% | 98% (active) | inactive | inactive | inactive | inactive |
| O=C(NC1CCN(CCCc2ccccc2)CC1)c1ccc(-c2cccc(C(F)(F)F)c2)s1 | 47% | 93% (active) | 1% | 95% (active) | inactive | inactive | inactive | inactive |
| Cc1cccc2[nH]c(-c3ccc(-c4cccc(CN5CCC(CO)CC5)c4)s3)nc12 | 61% (active) | 20% | -8% | 99% (active) | inactive | inactive | inactive | inactive |
| COc1cccc(CN2CCCC(OC(c3ccc(F)cc3)c3ccc(F)cc3)C2)c1O (stereo not drawn) | 95% (active) | 8% | 5% | 95% (active) | inactive | inactive | inactive | inactive |
| O=C(NCCCCCCNCc1ccc(-c2ccccc2)cc1)Nc1ccc(Cl)c(Cl)c1 | 2% | 14% | -1% | 90% (active) | inactive | inactive | inactive | inactive |
| COCCNc1nc(N2CCC(CNC(=O)c3ccc(-c4ccc(C(=O)N(C)C)cc4C)cc3)CC2)nc2cc(OC)c(OC)cc12 | 97% (active) | 12% | 3% | 98% (active) | inactive | inactive | inactive | inactive |
